Publication PMC7819943, “Rice protein-binding microarrays: a tool to detect cis-acting elements near promoter regions in rice”
In all, about 68,000 sequences were measured (“fluorescence intensity (a.u.)”: median about 9,100, highest 2% from about 16,000 on). Shown is part of a subset that was picked to be rich in the highest values.

What follows are sequences tested against OsWRKY34 (Oryza sativa, UniProt Q0JBA9 1-250) (assay: protein-binding microarray (RPBM); PBS, 2% BSA, 51.3 ng/ul salmon testes DNA, 50 uM zinc acetate, 200 nM TF, 25 C, 1 h; high values mean tight binding). Conditions: protein: recombinant; tags: N-terminal polyhistidine and DsRed monomer fusion (pET32a); label: CyDye5-dUTP incorporated in the synthesized complementary strand; 3' TTTTT single-stranded linker to array surface; dsDNA, one strand shown.
Sequence of OsWRKY34 (Q0JBA9 entry or part of it): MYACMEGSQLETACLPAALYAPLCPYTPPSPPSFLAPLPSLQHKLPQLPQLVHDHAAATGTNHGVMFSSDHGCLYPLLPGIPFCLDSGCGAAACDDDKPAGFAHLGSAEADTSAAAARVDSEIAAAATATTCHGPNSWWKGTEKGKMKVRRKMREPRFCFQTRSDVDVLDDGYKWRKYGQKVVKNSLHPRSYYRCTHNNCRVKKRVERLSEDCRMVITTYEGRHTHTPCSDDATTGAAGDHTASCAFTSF
Method in brief: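 Polyhistidine-tagged DsRed fusions of transcription factors, joined at the N-terminus, were expressed in E. coli BL21-CodonPlus and isolated on Ni–NTA. They were incubated at 200 nM for 1 h at 25 °C on a custom Agilent array, double-stranded and BSA-blocked, in PBS with 2% BSA, salmon testes DNA and 50 µM zinc acetate. The binding signal is per-feature fluorescence intensity (arbitrary units) read on an Axon 4000B scanner after washing.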

| Sequence | binding signal |
| --- | --- |
| CGATGTGATTTAGTGAAAAATTTTAGGGTGGGCTAAACAGCGGAGTCACCTAGTGCAG | 11500 fluorescence intensity (a.u.) |
| AATTCCCAAAATATACAGTTTTTGTTATTCAGATGTTTACCGGAGTCACCTAGTGCAG | 8130 fluorescence intensity (a.u.) |
| TTTTGGGGATAGATTTGCGCTTTTGGTGGGTGGGTTTGGGCGGAGTCACCTAGTGCAG | 14200 fluorescence intensity (a.u.) |
| GTTTTAATAATGTGTTTGTTTTGGGTTAAAAACCATACTACGGAGTCACCTAGTGCAG | 8340 fluorescence intensity (a.u.) |
| CGTTTTCTTTTTTCTTCCTCGCTTTCTCTCTCTCTCTCTCCGGAGTCACCTAGTGCAG | 11600 fluorescence intensity (a.u.) |
| TTGGGGTTGGCGGGAATTAGGGTTTCGTTGGTGGGGTTTTCGGAGTCACCTAGTGCAG | 25900 fluorescence intensity (a.u.) |
| GGTGGGAGTGCGCATTGAGGATAAGCCACTGATGACGTCTCGGAGTCACCTAGTGCAG | 8600 fluorescence intensity (a.u.) |
| TTATAAACTTGGTCAAACTTAATAAAGTTTGACTAGAAAACGGAGTCACCTAGTGCAG | 8320 fluorescence intensity (a.u.) |
| GTGCTACTCCATATACGTATGGCTGGTTTGGTTGGTTGAGCGGAGTCACCTAGTGCAG | 21400 fluorescence intensity (a.u.) |
| GTTGTTTGTTTGAGACTCTGTTCCTTTTGGCTTGGTTTTCCGGAGTCACCTAGTGCAG | 12700 fluorescence intensity (a.u.) |
| GGAGGAGGTGGAGGCGCTGCTGGTGGTGGAGGCCGTGGTGCGGAGTCACCTAGTGCAG | 8020 fluorescence intensity (a.u.) |
| CAAATTAGATGTTATTTTGACTTTTTTTTACAATATTTGACGGAGTCACCTAGTGCAG | 10600 fluorescence intensity (a.u.) |
| GGAGGCGGTGGTGTTGGAGTTGGAGGGCGCGTGGAGGTGGCGGAGTCACCTAGTGCAG | 12900 fluorescence intensity (a.u.) |
| GTGTGGGTGGCAGGGTGTGTTGAGGAGGTGCCCGCGTTGCCGGAGTCACCTAGTGCAG | 10300 fluorescence intensity (a.u.) |
| GTATGCCATTCGCCCAAGATGCTTTTGCTTCGCATGGACCCGGAGTCACCTAGTGCAG | 8540 fluorescence intensity (a.u.) |
| TATCTCTCTCCCGCTGACAACCCGGTCACACCGAACCAACCGGAGTCACCTAGTGCAG | 8990 fluorescence intensity (a.u.) |
| CCAACTCCGAACGCCTCTTCTTCTCCTCACCGCCGCCGAACGGAGTCACCTAGTGCAG | 9650 fluorescence intensity (a.u.) |
| CGATTTCGACCAATCTAGCCGCTATGTGCACTCCTTTTCCCGGAGTCACCTAGTGCAG | 12100 fluorescence intensity (a.u.) |
| AATTTTCCGTTTCTCCTTTTCTTGCTTTGTTTTTTCCTTGCGGAGTCACCTAGTGCAG | 15200 fluorescence intensity (a.u.) |
| TATTTGTCATTCGCTGTCTATGACATATGAGCCCTCATGTCGGAGTCACCTAGTGCAG | 8280 fluorescence intensity (a.u.) |
| ATGTGATTAAATGGAGGGTTTTCGGGGAGGGTTTTCGGGGCGGAGTCACCTAGTGCAG | 24100 fluorescence intensity (a.u.) |
| TGGTCTTGCCTCTCGCTTAGCCTTTTTGTTGCCTTGTGCTCGGAGTCACCTAGTGCAG | 12300 fluorescence intensity (a.u.) |
| GACCTTTACTTTTTCATCCTACCTAAATGCATATTCCAATCGGAGTCACCTAGTGCAG | 9320 fluorescence intensity (a.u.) |
| CTCGCTAGCCCTCTGAACCTTGCAGTTTGTTGTTTGCACCCGGAGTCACCTAGTGCAG | 13600 fluorescence intensity (a.u.) |

| Sequence | binding signal |
| --- | --- |
| TCTTGTGCAGGGGTTGATTTTTCAGTGTATAGGGGTATGACGGAGTCACCTAGTGCAG | 16800 fluorescence intensity (a.u.) |
| CGGCGGCGGCGGCGGCGGCGGCGGAGGTGGTGTGGGTGGGCGGAGTCACCTAGTGCAG | 8220 fluorescence intensity (a.u.) |
| GTCTCATTCTTCTTATTTCCATTTTTTTTTTCTCTCAAAACGGAGTCACCTAGTGCAG | 11100 fluorescence intensity (a.u.) |
| GGCATCCTACACTCTAGCTAGCCCACAGTCCGCTGCCGGCCGGAGTCACCTAGTGCAG | 8790 fluorescence intensity (a.u.) |
| CTCTCGCGCGAGATGTCCGTGACTCTCTTTTCGTTTACACCGGAGTCACCTAGTGCAG | 8420 fluorescence intensity (a.u.) |
| TGGTGGAGAAGCTAATGAAGAGGGTGTTTTGTTGACTATGCGGAGTCACCTAGTGCAG | 8500 fluorescence intensity (a.u.) |
| TTGATTTTTTGTTGCAAAAGAATATTTTAATTCACTGCAACGGAGTCACCTAGTGCAG | 24300 fluorescence intensity (a.u.) |
| ATATGCTGTCTTTTACTTGACTTGTAGTGCAACCTTCCACCGGAGTCACCTAGTGCAG | 12100 fluorescence intensity (a.u.) |
| ATATTTGACCGTTTGTCTTTTTCAAAAACTTTTGTGAAATCGGAGTCACCTAGTGCAG | 9920 fluorescence intensity (a.u.) |
| GTTCTCACACTTCAGATTGTTATGTTTGGCTATGCTGTCTCGGAGTCACCTAGTGCAG | 9600 fluorescence intensity (a.u.) |
| TCGTTTCTTTGCCAGCTGCGCATCCATTCAGCCGGTCGTACGGAGTCACCTAGTGCAG | 12700 fluorescence intensity (a.u.) |
| GGGGTTTCTCATGGGCCAACTATACATTCACACGCGGCCGCGGAGTCACCTAGTGCAG | 17400 fluorescence intensity (a.u.) |
| GTTTCATTGAGATGGTGTCGACGTGGCGGCGTTGACTTAGCGGAGTCACCTAGTGCAG | 10700 fluorescence intensity (a.u.) |
| GGGGATTGGTTTGGTGTGGGTGTTTTGTGTGGGGATTGATCGGAGTCACCTAGTGCAG | 28100 fluorescence intensity (a.u.) |
| TTTCTTGATTTGGTTGGGATTGGTTGTTCTTGGGCTTATCCGGAGTCACCTAGTGCAG | 18900 fluorescence intensity (a.u.) |
| AAATATACAACTCTTGGACGCCCTTACATCTCTCCATTGTCGGAGTCACCTAGTGCAG | 8230 fluorescence intensity (a.u.) |
| TCGGGGCGGGTCTGGGAGGGCTTGCGCTTGACACGGACGACGGAGTCACCTAGTGCAG | 17200 fluorescence intensity (a.u.) |
| GTTGGGGAGCGGGGTGTGTGTGCCAGGCGCTCGGGCGGGGCGGAGTCACCTAGTGCAG | 19500 fluorescence intensity (a.u.) |
| AGGAGGGGTATTGTTGCTAATCTTGATTGTTTTACTCTTGCGGAGTCACCTAGTGCAG | 17000 fluorescence intensity (a.u.) |
| TTGCAACGGATTTTACTGGGCTTATGGGCTTCTTTTATTGCGGAGTCACCTAGTGCAG | 9700 fluorescence intensity (a.u.) |
| ACAACCGCACATACGCCACGGCCCACTCCTCCTTCTCGCCCGGAGTCACCTAGTGCAG | 9350 fluorescence intensity (a.u.) |
| TTTCTAGATGTCTACGCGTTATCAGCATGTTGATGTCTACCGGAGTCACCTAGTGCAG | 8460 fluorescence intensity (a.u.) |
| CATTCACAACATCAAATTACATCTGCAGAGAGATCGCTCGCGGAGTCACCTAGTGCAG | 33900 fluorescence intensity (a.u.) |
